The list is not random: actives were taken first. Their share in the collection is about 2.3%.
UbGFP stabilizer – proteasome inhibitors stabilizing ubiquitin-GFP reporter | Ubiquitin-GFP reporter cells, proteasome inhibition, GFP fluorescence; response scale: untreated = 0%, 10 µM MG-132 = 100% | 67,000 tested, under 10 active | Potency, µM (highest dose often 45.9 µM), inactives show at the top dose activation (GFP accumulation), hits mostly activators; active = well fitted activation curve with a large enough effect, not every such curve was filed as active; inconclusive = small, poorly fitted or top-dose-only effect, or another doubt; inactive = no such curve, though single readings can be large or run the other way; note: potency is the fitted concentration of half-maximal effect
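U2OS cells expressing ubiquitin(G76V)-GFP, seeded overnight in 0.5% FBS medium, then treated 4 hr at 37 C across 46 uM to 2.9 nM. GFP-positive cells counted by laser cytometry (488 ex/515 em); %activity scaled between basal and 10 uM MG-132.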
15-hLO-2 inh – inhibitors of human 15-lipoxygenase 2 (ALOX15B). O15296. purified 15hLO-2, xylenol orange hydroperoxide absorbance. Potency, µM (titrated, usually from 57.1 µM), without a hit: at the top dose activity change, negative = inhibition, usual class: inhibitors. 110,000 tested, 0.56% active; note: potency is the fitted concentration of half-maximal effect; % is set by controls: 0 for no effect and ±100 for the full control effect; nearly all actives have a fitted effect of over 60% in size
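Enzyme 50 nM, AA 45 uM, 25 mM Hepes pH 7.5 + 0.01% Triton X-100; cpd preinc 15 min RT, rxn 90 min RT; stop/detect with 200 uM XO + 300 uM Fe(II) in 50 mM H2SO4, 30 min; A573/A405.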
GFP derepression – derepresses silenced GFP locus in mouse C127i cells; AID 597; Potency, µM (titrated, usually from 46.1 µM), without a hit: at the highest dose GFP derepression (activation); mouse C127i GFP locus derepression, cytometry, 30 h; 68,000 tested, 0.09% active; note: % of control where 0% means no effect
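Derepression screen: silenced CMV-GFP reporter in murine C127i cells, 30 h compound incubation at 37 C, washed cells imaged by laser-scanning cytometer to enumerate GFP-expressing objects of 20 to 120 um.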
15-hLO inh – inhibitors of human 15-lipoxygenase (ALOX15); P16050; purified 15hLO-1, xylenol orange hydroperoxide absorbance; Potency, µM (doses to about 57.1 µM), inactives show at the top dose activity change, negative = inhibition, most hits filed as inhibitors; 74,000 tested, 1.4% active; AID 887; note: potency is the fitted concentration of half-maximal effect; % is set by controls: 0 for no effect and ±100 for the full control effect; nearly all actives have a fitted effect of over 55% in size
Target sequence (P16050 whole entry, looked up): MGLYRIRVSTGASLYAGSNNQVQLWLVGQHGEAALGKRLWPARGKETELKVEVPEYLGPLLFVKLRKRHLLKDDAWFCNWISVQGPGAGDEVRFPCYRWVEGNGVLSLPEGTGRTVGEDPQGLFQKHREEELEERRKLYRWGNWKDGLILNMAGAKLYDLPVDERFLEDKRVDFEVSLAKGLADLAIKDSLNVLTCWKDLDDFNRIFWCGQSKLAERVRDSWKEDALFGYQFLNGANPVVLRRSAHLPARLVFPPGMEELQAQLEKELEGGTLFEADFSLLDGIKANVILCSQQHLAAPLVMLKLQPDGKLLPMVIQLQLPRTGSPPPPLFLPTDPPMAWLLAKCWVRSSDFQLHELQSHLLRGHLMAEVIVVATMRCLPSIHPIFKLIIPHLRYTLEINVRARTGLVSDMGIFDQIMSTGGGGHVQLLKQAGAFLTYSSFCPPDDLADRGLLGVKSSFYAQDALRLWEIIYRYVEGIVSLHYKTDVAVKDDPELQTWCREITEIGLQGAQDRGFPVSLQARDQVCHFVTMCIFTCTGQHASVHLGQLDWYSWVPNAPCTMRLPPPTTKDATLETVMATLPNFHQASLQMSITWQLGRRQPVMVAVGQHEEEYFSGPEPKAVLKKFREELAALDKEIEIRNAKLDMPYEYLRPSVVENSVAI
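Purified human 15hLO-1 (40 nM) in 25 mM Hepes pH 7.5, 0.01% Triton X-100, preincubated 15 min RT with compound, then 50 uM arachidonic acid for 6 min. Hydroperoxide read by ferrous/xylenol orange, 30 min; 573/405 nm absorbance ratio gave progress.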
HBB splicing – modulators of hemoglobin beta chain splicing; HBB splicing reporter cell assay, activation; EGFP reporter with mutant IVS2-654 intron; response scale: normalised to 500 nM splice-correcting PNA; Potency, µM (top dose mostly 46.1 µM), inactives show at the highest dose activation, most hits filed as activators; 65,000 tested, 0.06% active; AID 925; note: potency is the fitted concentration of half-maximal effect; 0% is about no effect
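Compounds were applied for 2 days to HeLa EGFP-654 cells, 500/well in Optimem with 2% FCS. The reporter's EGFP is disrupted by mis-splicing of beta-globin intron IVS2-654. Readout: summed well GFP fluorescence from 488 nm laser scanning; reference was 500 nM antisense […] 654 PNA.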
Tau filament bind – binders of human tau filaments | recombinant tau filaments, thioflavin S fluorescence, 15 h; filaments grown with octadecylsulfate alongside compound | P10636 | Potency, µM (titrated, usually from 57.1 µM), for the others: at the highest dose activity change, negative = inhibition | 71,000 tested, 2% active;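 note: potency is the fitted concentration of half-maximal effect; % is set by controls: 0 for no effect and ±100 for the full control effect; actives lower thioflavin S fluorescence by blocking filaments or displacing dye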
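His-tagged recombinant human tau (exons 2, 3 and 10 included), 1 uM, was induced to fibrillize by 30 uM sodium octadecylsulfate with compound present. After 15 h at 37 C, thioflavine S fluorescence (ex 450, em 510 nm) was read.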
Numbers without * were called inactive; i = inactive; u = inconclusive; x = no result given; [ ] = another dose, or the depositor's remark. Unless noted, calls come from the whole dose curve; as a rule, active = well fitted curve in the direction sought with a large enough effect; inconclusive = small, poorly fitted or top-dose-only effect, or another doubt; inactive = no such curve, though single readings can be large; an effect the other way counts as inactive or inconclusive.

SMILES | UbGFP stabilizer | 15-hLO-2 inh | GFP derepression | 15-hLO inh | HBB splicing | Tau filament bind
Cc1cc(C)cc(NC(=O)Cn2ncn3c(cc4ccccc43)c2=O)c1 | -14% | 2% | 9% | -1% | 0% | 37%
C=CCOC(=O)C1=C(C)OC(N)=C(C#N)C1c1ccccc1F (centres undefined) | x | -1% | x | x | x | x
C=Cc1c(C)c2cc3nc(cc4[nH]c(cc5nc(cc1[nH]2)C(C)=C5CCC(=O)O)c(CCC(=O)OC)c4C)[C@@]1(C)C3=CC=C(C(=O)OC)[C@H]1C(=O)OC (tested in a mixture with another compound) | 7%[20.5 µM] | u | 12%[20.6 µM] | -14%[25.6 µM] | -1%[20.6 µM] | 1.6µM*
O=C(Nc1ccccc1)N1CC=C(c2ccccc2)CC1 | 1% | -8% | 0% | 25µM* | 0% | u
O=c1c(-c2ccc(Cl)cc2)nc2cnc(N3CCNCC3)nc2n1-c1ccccc1 | -5% | 32% | 2%[9.22 µM] | 5% | 0% | 3.2µM*
Nc1ncnc2c1nc(Br)n2[C@H]1O[C@H]2COP(=O)(O)O[C@H]2[C@@H]1O | 3% | 15% | -1% | u | x | 40µM*
O=C(Nc1ccc2[nH]c3c(c2c1)CCCC3)c1ccco1 | 7% | -19% | -2% | 16µM* | 0%[57.5 µM] | 271%
Oc1ccc2ccccc2c1/C=C\c1ccc2c(Br)cc(Br)c(O)c2n1 | 1%[9.17 µM] | 27%[11.4 µM] | 0%[9.22 µM] | u | -1%[9.22 µM] | 2.5µM*
O=C(CSCc1ccc(Cl)cc1)c1ccco1 | 2% | -23% | -3% | 32µM* | 0%[57.5 µM] | u
Cc1cnc(CNc2nc(-c3ccc(N(C)C)cc3)nc3ccccc23)cn1 | 9% | 4% | -1%[9.22 µM] | -24% | 2% | i
CN1CCc2cc(NC(=O)Nc3cccnc3)ccc21 | 4% | -3% | -2% | 6% | 3% | -14%
CN(C)CCOC(=O)c1ccc(N)cc1 | 3%[9.17 µM] | -1%[11.4 µM] | 0%[9.22 µM] | 3%[11.4 µM] | 1%[9.22 µM] | -5%[11.4 µM]
COc1ccc(Oc2cn[nH]c2-c2ccc(O)cc2O)cc1 | -4% | -5% | 0% | -16% | 5%[0.369 µM] | -9%
CCN(CC)c1ccc2cc(-c3nc4ccccc4n3C)c(=O)oc2c1 | u | -10% | 10µM* | -5%[11.4 µM] | u | i[11.4 µM]
COc1ccc(CNc2nc(-c3cccnc3)nc3ccccc23)c(OC)c1 | -4% | 59% | -2%[9.22 µM] | -1% | 1% | 17%
Cc1ccc(NS(=O)(=O)c2ccc(NC(=O)c3ccc(Br)o3)cc2)c(C)c1 | 6% | -3%[11.4 µM] | -3% | 16µM* | -1% | 40%
N=C(N)SCCSC(=N)N | -1%[9.17 µM] | 5%[11.4 µM] | 0%[9.22 µM] | -6%[11.4 µM] | 1%[9.22 µM] | 6%[11.4 µM]
Cc1c(N2C(=O)c3ccc(Br)cc3C2=O)c(=O)n(-c2ccccc2)n1C | x | 5% | x | x | x | x
CSc1nnc2n(-c3ccccc3)c(=O)c3c4c(sc3n12)CCC4 | 2% | 4% | 3% | 2.5µM* | 0% | 4%
O=C(Nc1ccc(F)cc1F)c1cc(-c2ccco2)on1 | 8% | -15% | -4% | -28% | -6% | 20µM*
CCCCCCCC/C=C\CCCCCCCC(=O)O | x | -5% | x | -6% | 0% | 32µM*
COc1cc2cc3c4c(cc(OC)c(OC)c4c2cc1OC)CCN3C | 6% | 13µM* | 2%[9.22 µM] | -12%[25.6 µM] | x | 4µM*
NC(=O)c1ccccc1OCC(=O)NC12CC3CC(CC(C3)C1)C2 | x | 15% | x | x | x | x
COc1ccc(C(=O)c2cn[nH]c2-c2cc(Cl)ccc2O)cc1 | -15% | -6% | 0% | 20µM* | -1% | -4%
Cc1cccc(Nc2ncc3c(n2)CC(c2ccco2)CC3=O)c1 (centres undefined) | 14% | 3% | 0% | -4% | 1%[1.84 µM] | 28%
SMILES | UbGFP stabilizer | 15-hLO-2 inh | GFP derepression | 15-hLO inh | HBB splicing | Tau filament bind
Cc1cc(Nc2ccc(O)cc2)ccc1N | x | u | x | u | 0% | 2µM*
CC(=O)OC[C@@H]1O[C@@H](O/N=C2/C[C@@H](O)[C@@H](O)[C@@H]3[C@@H]4C(=O)N(C(C)(C)C)C(=O)[C@H]4CC[C@H]23)[C@H](OC(C)=O)[C@H](OC(C)=O)[C@@H]1OC(C)=O | x | x | x | 3%[11.4 µM] | -1%[9.22 µM] | x
Cc1ccc(-c2nc3ccccc3[nH]2)s1 | -13% | -7% | -2% | -13% | 1% | 13µM*
Nc1nc(N)c2nc(CNc3ccc(C(=O)N[C@H](CCC(=O)O)C(=O)O)cc3)cnc2n1 | -4% | 20% | 2% | -18% | 1% | 24%
N=c1c(C(=O)NCc2ccco2)cc2c(=O)n3ccccc3nc2n1CCc1ccccc1 | 8% | -19% | -2% | 13µM* | -5% | 0.63µM*
O=C(CSc1nc(-c2cccs2)cc(C(F)(F)F)n1)NCc1ccco1 | 1% | -7% | 0% | -8% | -2% | -15%
COC(=O)c1cc2nc(-c3ccc(OC)cc3)cc(C(F)(F)F)n2n1 | 12% | 2% | 2% | 0% | 0% | 219%
O=C(NCCN1CCCC1)c1ccc(Cc2nc3ccccc3[nH]2)cc1 | x | x | x | -4% | x | x
C=C(C)COc1ccc(-c2ncncc2Oc2ccc(OC)cc2)c(O)c1 | -5% | 29% | 3% | -3% | -2% | 20µM*

Source: PubChem
